# Reference: PubChem BioAssay
# Calls of active or inactive are those of the source. Unless noted, no rule for the calls is given here.
# Tests used:
# [1] = test system: Wnt5a (protein binding on small-molecule microarray); assay: small molecules binding Wnt5a protein – biophysical, small-molecule microarray, 635/667 nm fluorescence, primary screen (AID 1142); conditions: 635 nm fluorescence, higher = more signal;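 also: fluorescence read at 667 nm with signal to noise per printed feature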
# [2] = ATP-based viability of Huh7 replicon cells – cell-based, CellTiter-Glo luminescence, basal, 48 h, cytotoxicity control for HCV replication inhibitor project, primary screen (AID 1143); conditions: higher = more signal, called active from +8 up or from −8 down;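 also: Huh7 hepatoma cells carrying a hepatitis C replication reporter with no stimulus; test concentration not given here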
# [3] = Pseudomonas biofilm growth suppression – PAO1 strain, BacTiter-Glo luminescence, LB-PBS, primary screen (AID 1144); conditions: P. aeruginosa PAO1 biofilm, 12 h, higher = more signal
# [4] = basal CRE-LacZ reporter activity in PC12 – cell-based, unstimulated, primary screen (AID 1145); conditions: no forskolin, luminescence, 4.5 h, higher = more signal, called active from +8 up or from −8 down
# [5] = forskolin-driven CRE-LacZ activity in PC12 – cell-based, CRE-LacZ reporter, forskolin-stimulated, primary screen (AID 1146); conditions: luminescence, 4.5 h, higher = more signal, called active from +8 up or from −8 down;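 also: PC12 cells with 6xCRE LacZ reporter stimulated by forskolin 10 µM; beta-galactosidase reporter signal reflecting CREB driven transcription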
# [6] = molecular target: Streptavidin (Streptomyces avidinii) (UniProt P22629); assay: compounds binding control protein streptavidin – biophysical, small-molecule microarray, 635/667 nm fluorescence, artefact control for SMM compound annotation, primary screen (AID 1147); conditions: higher = more signal;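 also: signal reflects streptavidin binding to arrayed compounds as a control protein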
# Chain of Streptavidin (Streptomyces avidinii) (P22629 whole entry, looked up): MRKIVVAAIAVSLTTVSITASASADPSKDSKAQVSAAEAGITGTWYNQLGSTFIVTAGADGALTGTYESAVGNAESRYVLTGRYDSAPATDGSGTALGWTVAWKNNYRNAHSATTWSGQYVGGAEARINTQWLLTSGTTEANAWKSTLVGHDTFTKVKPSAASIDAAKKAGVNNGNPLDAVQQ
# [7] = probe aInhba binding on compound microarray – biochemical, small-molecule microarray, 635/667 nm fluorescence, primary screen (AID 1148); conditions: higher = more signal;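 also: score merges 667nm spot fluorescence with signal-to-noise for antibody binding to printed compounds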
# Torsin-1A (Homo sapiens) [8] = molecular target: Torsin-1A (Homo sapiens) (UniProt O14656); assay: TOR1A wild-type binding on microarray – cell lysate, small-molecule microarray, lysate, 635/667 nm, primary screen (AID 1149); conditions: COS7 hTOR1A-WT lysate, 635 nm fluorescence, higher = more signal
# Chain of Torsin-1A (Homo sapiens) (O14656 whole entry, looked up): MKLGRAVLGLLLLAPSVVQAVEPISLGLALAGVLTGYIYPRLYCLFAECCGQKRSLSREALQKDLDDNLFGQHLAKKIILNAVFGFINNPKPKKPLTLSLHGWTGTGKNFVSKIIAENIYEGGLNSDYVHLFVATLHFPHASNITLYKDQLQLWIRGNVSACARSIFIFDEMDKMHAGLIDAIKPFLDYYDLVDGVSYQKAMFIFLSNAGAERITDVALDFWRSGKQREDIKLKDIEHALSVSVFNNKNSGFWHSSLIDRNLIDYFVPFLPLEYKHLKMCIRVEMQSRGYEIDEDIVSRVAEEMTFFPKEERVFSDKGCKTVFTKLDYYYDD
# Torsin-1A (Homo sapiens) [9] = molecular target: Torsin-1A (Homo sapiens) (UniProt O14656); assay: torsin A mutant lysate binding on microarrays – cell lysate, small-molecule microarray, COS7 lysate, 635/667 nm fluorescence, primary screen (AID 1150); conditions: COS7 hTOR1A mutant lysate, 635 nm fluorescence, higher = more signal;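 also: score pools 667 nm emission and signal to noise measuring lysate protein binding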
# [10] = test system: Sonic hedgehog protein (Shh); assay: Sonic hedgehog microarray binding compounds – biochemical, small-molecule microarray, 635/667 nm fluorescence, primary screen (AID 1151); conditions: 635 nm fluorescence, higher = more signal;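 also: Shh protein binding to compounds spotted on small-molecule microarray slides; score combines spot fluorescence intensity with signal-to-noise across triplicate slides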
# [11] = optical density shifts of acrAB sulA E. coli – strain DRC41, OD650, 48 h, E. coli filamentation inducer project, primary screen (AID 1152); conditions: higher = more signal, called active from +8 up or from −8 down;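 also: E. coli MC1000 strain DRC41 lacking acrAB efflux pump and sulA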
# [12] = probe aLefty1 binding on compound microarray – biochemical, small-molecule microarray, 635/667 nm fluorescence, primary screen (AID 1153); conditions: higher = more signal;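 also: score merges spot fluorescence with signal-to-noise ratio from the scanned slide images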
# [13] = plasmodial surface anion channel blockers, osmotic lysis – cell-based, P. falciparum Indochina, OD700, 1 h, primary screen (AID 1154); conditions: P. falciparum Indochina infected RBC osmotic lysis, higher = more signal, called active from +8 up or from −8 down
# [14] = plasmodial surface anion channel blockers, osmotic lysis – cell-based, P. falciparum Indochina, OD700, 2 h, primary screen (AID 1155);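 also: lysis reports solute entry through the parasite surface anion channel PSAC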; conditions: P. falciparum Indochina infected erythrocytes, higher = more signal, called active from +8 up or from −8 down
# [15] = changes in parasitized red cell lysis, either direction – P. falciparum Indochina, OD700, 3 h, PSAC antagonist project, primary screen (AID 1156); conditions: P. falciparum-infected erythrocytes, osmotic lysis, higher = more signal, called active from +8 up or from −8 down
# [16] = plasmodial surface anion channel blockers, osmotic lysis – cell-based, P. falciparum Indochina, OD700, 18 h, primary screen (AID 1157); conditions: P. falciparum Indochina infected erythrocytes, osmotic lysis OD700, 18 h; higher = more signal, called active from +8 up or from −8 down
# [17] = S6 kinase pathway phospho-S6 level changes – cell-based, A549, cytoblot, luminescence, serum-stimulated, primary screen (AID 1158); conditions: 5 h, higher = more signal;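 also: serum-stimulated A549 lung adenocarcinoma cells; signal is phosphorylated S6 detected by cytoblot immunostaining with HRP secondary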
# [18] = molecular target: NADPH oxidase 2 (Homo sapiens) (UniProt P04839); assay: compounds shifting NOX2 Amplex Red fluorescence – cell-based, HEK293-NOX2, PMA-stimulated, NOX inhibitor project, primary screen (AID 1159); conditions: 45 min, higher = more signal, called active from +8 up or from −8 down; also: test concentration not given here
# Chain of NADPH oxidase 2 (Homo sapiens) (P04839 whole entry, looked up): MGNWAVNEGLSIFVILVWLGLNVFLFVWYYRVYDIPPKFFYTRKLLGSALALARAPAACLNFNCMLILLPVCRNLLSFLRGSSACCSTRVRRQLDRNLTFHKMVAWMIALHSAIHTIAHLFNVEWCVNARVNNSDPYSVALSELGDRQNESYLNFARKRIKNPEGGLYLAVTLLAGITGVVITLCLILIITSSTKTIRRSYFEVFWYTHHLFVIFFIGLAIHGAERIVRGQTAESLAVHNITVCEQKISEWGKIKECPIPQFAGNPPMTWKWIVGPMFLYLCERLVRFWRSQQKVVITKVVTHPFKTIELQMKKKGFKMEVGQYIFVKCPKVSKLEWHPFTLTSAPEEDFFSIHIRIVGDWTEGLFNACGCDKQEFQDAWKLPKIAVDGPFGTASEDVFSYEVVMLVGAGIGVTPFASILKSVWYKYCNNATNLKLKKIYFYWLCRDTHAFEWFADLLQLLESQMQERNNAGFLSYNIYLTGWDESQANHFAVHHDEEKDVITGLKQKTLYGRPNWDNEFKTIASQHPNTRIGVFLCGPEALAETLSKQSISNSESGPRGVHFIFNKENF
# [19] = molecular target: NADPH oxidase 4 (Homo sapiens) (UniProt Q9NPH5); assay: compounds shifting NOX4 Amplex Red fluorescence – cell-based, HEK293-NOX4, tetracycline-induced, NOX inhibitor project, primary screen (AID 1160); conditions: HEK293-NOX4, Amplex Red H2O2 fluorescence, 45 min; higher = more signal, called active from +8 up or from −8 down
# Chain of NADPH oxidase 4 (Homo sapiens) (Q9NPH5 whole entry, looked up): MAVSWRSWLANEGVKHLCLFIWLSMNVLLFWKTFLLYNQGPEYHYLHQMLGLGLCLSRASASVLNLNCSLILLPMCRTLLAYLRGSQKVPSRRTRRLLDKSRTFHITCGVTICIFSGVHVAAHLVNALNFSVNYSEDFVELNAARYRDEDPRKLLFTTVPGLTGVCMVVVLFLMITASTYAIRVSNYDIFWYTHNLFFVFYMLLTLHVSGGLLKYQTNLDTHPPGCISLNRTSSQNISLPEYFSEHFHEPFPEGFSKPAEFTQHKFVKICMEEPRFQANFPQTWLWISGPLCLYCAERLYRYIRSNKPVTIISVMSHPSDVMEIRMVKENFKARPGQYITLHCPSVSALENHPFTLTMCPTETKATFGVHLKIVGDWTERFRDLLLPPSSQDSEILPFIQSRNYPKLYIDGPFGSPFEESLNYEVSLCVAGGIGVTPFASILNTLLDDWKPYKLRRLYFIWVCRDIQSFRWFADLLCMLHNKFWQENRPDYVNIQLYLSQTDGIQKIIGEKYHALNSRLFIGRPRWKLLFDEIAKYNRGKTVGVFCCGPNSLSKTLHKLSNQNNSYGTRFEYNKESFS
# [20] = molecular target: NADPH oxidase 5 (Homo sapiens) (UniProt Q96PH1); assay: compounds shifting NOX5 Amplex Red fluorescence – cell-based, HEK293-NOX5, NOX inhibitor project, primary screen (AID 1161); conditions: HEK293-NOX5, ionomycin, 45 min, higher = more signal
# Chain of NADPH oxidase 5 (Homo sapiens) (Q96PH1 whole entry, looked up): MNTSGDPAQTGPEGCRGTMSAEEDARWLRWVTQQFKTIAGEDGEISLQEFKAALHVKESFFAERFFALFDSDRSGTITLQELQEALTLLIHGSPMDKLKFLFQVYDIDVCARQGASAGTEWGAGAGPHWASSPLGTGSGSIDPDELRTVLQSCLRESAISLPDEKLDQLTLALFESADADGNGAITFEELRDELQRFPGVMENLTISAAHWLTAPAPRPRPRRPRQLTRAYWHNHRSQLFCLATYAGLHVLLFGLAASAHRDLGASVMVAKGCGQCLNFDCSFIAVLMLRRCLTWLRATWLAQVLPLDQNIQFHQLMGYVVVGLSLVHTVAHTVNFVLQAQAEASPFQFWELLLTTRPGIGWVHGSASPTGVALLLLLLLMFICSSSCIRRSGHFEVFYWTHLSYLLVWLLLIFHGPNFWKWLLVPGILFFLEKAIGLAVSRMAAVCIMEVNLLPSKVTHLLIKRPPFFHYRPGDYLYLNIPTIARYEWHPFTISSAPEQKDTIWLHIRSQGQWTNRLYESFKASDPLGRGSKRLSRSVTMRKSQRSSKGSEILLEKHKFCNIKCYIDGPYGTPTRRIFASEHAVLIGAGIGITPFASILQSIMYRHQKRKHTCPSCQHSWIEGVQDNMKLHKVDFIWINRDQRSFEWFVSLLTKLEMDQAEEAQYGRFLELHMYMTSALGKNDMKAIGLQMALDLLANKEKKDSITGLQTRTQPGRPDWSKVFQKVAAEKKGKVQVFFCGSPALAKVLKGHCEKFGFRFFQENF
Structure (SMILES),composite z-score [1],z-score [2],z-score [3],z-score [4],z-score [5],composite z-score [6],composite z-score [7],composite z-score (Torsin-1A (Homo sapiens) [8]),composite z-score (Torsin-1A (Homo sapiens) [9]),composite z-score [10],z-score [11],composite z-score [12],z-score [13],z-score [14],z-score [15],z-score [16],z-score [17],z-score [18],z-score [19],z-score [20]
O=C1NC(=O)C2C1C=CC(C(O)C=Cc1ccc([N+](=O)[O-])cc1)N2Nc1ccccn1 (stereo not given),0.421,0.931 (inactive),-1.23 (inactive),0.443 (inactive),-0.28 (inactive),-0.208,0.0694,0.151,0.13,0.809,-0.297 (inactive),0.0457,0.273 (inactive),1.27 (inactive),0.0385 (inactive),1 (inactive),-0.831,0.258 (inactive),-2.01 (inactive),-1.52
Cc1ccc(S[C@]2(C(=O)NC(C)C)CC(=O)N(C3Cc4ccccc4C3)[C@@H]2c2ccc(CO)cc2)cc1,-0.157,-4.65 (inactive),-0.132 (inactive),-0.231 (inactive),0.978 (inactive),-0.37,-0.32,0.876,0.764,1.67,-0.415 (inactive),-0.357,2.26 (inactive),-0.862 (inactive),1.04 (inactive),-1.88 (inactive),1.95,0.0257 (inactive),-0.029 (inactive),-0.927
C[C@H]1C2[C@H](Cc3ccccc3)NC(=O)[C@]23C(=O)N[C@H](Cc2ccccc2)C(=O)N[C@@H](Cc2ccccc2)C(=O)NC/C=C\C/C=C/C3[C@@H]2O[C@]12C (stereo not given in full),0.0327,-3.18 (inactive),0.593 (inactive),0.311 (inactive),-1.85 (inactive),-0.214,0.173,-0.0236,0.147,1.65,0.839 (inactive),0.305,3.27 (inactive),0.358 (inactive),-0.0925 (inactive),0.0094 (inactive),0.654,0.453 (inactive),1.1 (inactive),1.26
O=C1C2C=CC(C(O)C#Cc3ccccc3)N(Nc3ccccc3)C2C(=O)N1c1ccccc1 (stereo not given),0.0509,0.842 (inactive),-0.2 (inactive),0.24 (inactive),0.0728 (inactive),0.464,0.0659,0.795,-0.0627,-0.0028,-0.559 (inactive),-0.025,4.69 (inactive),1.8 (inactive),0.537 (inactive),1.49 (inactive),-0.964,-0.432 (inactive),-4.44 (inactive),-1.09
COc1ccc([Si](C)(C)[C@H]2[C@H](CC(=O)N(CCO)Cc3ccccc3)O[C@@]3(C(=O)N(C)c4ccccc43)[C@@H]2C)cc1,0.321,-5.59 (inactive),-0.306 (inactive),4.69 (inactive),0.0125 (inactive),0.153,-0.0986,0.0317,0.83,1.65,1.28 (inactive),0.106,9.01 (active),0.781 (inactive),-1.12 (inactive),-0.698 (inactive),0.342,-0.246 (inactive),0.129 (inactive),-2.43
CC(C)[Si](OCC[C@H]1O[C@]2(C(=O)N(Cc3ccccc3)c3ccccc32)[C@@H](C)[C@@H]1[Si](C)(C)O)(C(C)C)C(C)C,0.0427,-0.555 (inactive),0.735 (inactive),0.223 (inactive),-0.242 (inactive),-0.0546,-0.171,0.399,-0.131,0.255,0.65 (inactive),-0.193,0.914 (inactive),0.799 (inactive),0.226 (inactive),0.403 (inactive),0.158,0.999 (inactive),-0.328 (inactive),0.523
O=C/C=C/c1ccccc1Cl,-0.159,-0.724 (inactive),-0.904 (inactive),-0.0243 (inactive),-0.468 (inactive),0.143,0.0705,-0.342,0.081,-0.0129,2.11 (inactive),-0.191,0.159 (inactive),0.282 (inactive),-2.03 (inactive),0.206 (inactive),1.11,-0.129 (inactive),-0.729 (inactive),1.38
Cc1ccc(N2C(=O)c3ccccc3[C@@H](C(=O)NCC(F)(F)F)[C@@H]2c2ccc(CO)cc2)nc1,0.0023,-0.977 (inactive),0.00438 (inactive),0.791 (inactive),0.495 (inactive),-1.62,0.17,-1.76,-1.78,0.0716,0.734 (inactive),-0.0099,1.32 (inactive),0.422 (inactive),0.827 (inactive),0.38 (inactive),0.189,1.22 (inactive),0.32 (inactive),-0.914
CO[C@H]1O[C@H](CO)[C@@H](OC(=O)Nc2ccc3c(c2)OCO3)[C@H](OC(=O)Nc2ccccc2)[C@@H]1OC(=O)Nc1ccccc1,0.743,-3.5 (inactive),-0.22 (inactive),0.605 (inactive),-1.49 (inactive),0.327,0.0398,0.491,1.09,1.12,-1.51 (inactive),0.121,7.77 (inactive),0.903 (inactive),-0.33 (inactive),0.717 (inactive),0.342,1.07 (inactive),-0.393 (inactive),-0.675
CC(=O)NCCCC[C@@H]1NC(=O)[C@H]2C[C@@H](C(=O)NCCCCCCN(C)C)[C@@H](c3ccc(O)cc3)N2C1=O,0.124,-0.0718 (inactive),-0.181 (inactive),0.281 (inactive),0.403 (inactive),1.36,1.12,1.6,1.21,1.79,-0.233 (inactive),0.538,1.32 (inactive),0.461 (inactive),1.92 (inactive),0.0071 (inactive),0.144,-0.768 (inactive),-1.51 (inactive),-0.479
CCCC=C(CCC)[C@@H](NC(=O)c1ccc(C(F)(F)F)cc1)c1ccccc1,-0.191,-3.91 (inactive),-0.383 (inactive),0.962 (inactive),-0.0536 (inactive),0.233,0.208,0.518,0.199,-0.634,-1.25 (inactive),0.718,0.666 (inactive),-0.96 (inactive),0.394 (inactive),-1.05 (inactive),1.47,-3.96 (inactive),-3.71 (inactive),-3.65
COCCOC(=O)N1C(=O)[C@@]2(c3cc(C#CCCO)ccc31)[C@H](c1ccc(OCCO)cc1)N1[C@H](c3ccccc3)[C@H](c3ccccc3)OC(=O)[C@H]1[C@@H]2C(=O)NC[C@H](O)c1ccccc1,0.619,-2.79 (inactive),-0.668 (inactive),-1.42 (inactive),-0.137 (inactive),0.427,0.0183,0.703,1.16,1.7,1.04 (inactive),-0.0054,2.48 (inactive),1.1 (inactive),0.68 (inactive),0.678 (inactive),0.75,2.04 (inactive),0.385 (inactive),0.419
COC(=O)[C@@]1(Cc2ccccc2N=[N+]=[N-])N=C(c2ccc(OCCCO)cc2)O[C@H]1c1ccccc1CN=[N+]=[N-],0.171,-5.31 (inactive),1.18 (inactive),3.33 (inactive),-0.412 (inactive),-0.46,-0.0102,-0.181,-0.303,0.144,0.383 (inactive),0.191,22.3 (active),8.71 (active),0.12 (inactive),3.46 (inactive),0.575,-1.84 (inactive),0.483 (inactive),-0.961
COC(=O)[C@@]1(Cc2ccccc2)[C@H]2c3cc(C(=O)N4CCCC4)n(CCN4CNCC4=O)c3C[C@H]2CN1C(=O)c1ccccc1,-0.042,-0.119 (inactive),0.351 (inactive),-0.182 (inactive),-0.768 (inactive),2.04,0.202,-0.0625,1.02,-0.535,-1.1 (inactive),0.0176,-0.469 (inactive),-1.05 (inactive),0.423 (inactive),-1.63 (inactive),0.212,0.122 (inactive),1.61 (inactive),0.595
COc1ccc([Si](C)(C)[C@@H]2[C@@H](CC(=O)N(CCO)Cc3ccccc3)O[C@]3(C(=O)N(Cc4cccc(N5CCC5=O)c4)c4ccccc43)[C@H]2C)cc1,0.0348,-5.72 (inactive),0.765 (inactive),0.236 (inactive),0.398 (inactive),-0.287,0.0301,0.0525,-0.009,1.81,0.557 (inactive),0.122,3.67 (inactive),1.49 (inactive),0.0319 (inactive),1.19 (inactive),1.61,1.34 (inactive),1.48 (inactive),3.23
CCCC[C@@H]1C[C@H]1[C@@H](NC(=O)c1cccs1)c1ccc(Cl)cc1,-0.29,-3.19 (inactive),-0.288 (inactive),0.39 (inactive),0.958 (inactive),-1.05,-0.224,-0.989,-1.01,-1.75,-1.06 (inactive),-0.124,0.492 (inactive),-0.696 (inactive),1.13 (inactive),-1.93 (inactive),1.38,-3.93 (inactive),-6.76 (inactive),-2.26
C=C(CCCC)/C(=C/C[C@@H](OC(=O)c1ccncc1)c1ccc(CO)o1)c1cnc2ccccc2c1,0.209,-1.47 (inactive),-1.26 (inactive),2.38 (inactive),0.176 (inactive),1.39,0.461,1.42,1.07,2.18,0.583 (inactive),0.569,7.06 (inactive),0.843 (inactive),1.17 (inactive),0.0867 (inactive),-0.349,0.194 (inactive),-0.546 (inactive),-0.634
